# Assay results from a collection of fitness landscapes (doi:10.1016/j.celrep.2020.107928).
# The full ranking holds about 81,000 sequences; the median of “one-hybrid fitness for binding parS DNA” is about -0.17, and the highest 2% start at about 0.51. What follows is part of a selection rich in the highest values, with near analogues and random picks from the rest.
# B1: Caulobacter ParB omega fusion; a variant is named by its letters at X, in order, B8GW30 (parent)
# chain: MESVVVGEPGMSEGRRGLGRGLSALLGEVDAAPAQAPGEQLGGSREAPIEILQRNPDQPRRTFREEDLEDLSNSIREKGVLQPILVRPSPDTAGEYQIVAGERAWRAAQRAGLKTVPIMVRELDDLAVLEIGIIENVQRADLNVLEEALSYKVLMEKFERTQENIAQTIGKSXSHVANXMRLLXLPDEVQSYLVSGELTAXHARAIAAAADPVALAKQIIEGGLSVRETEALARKAPNLSAGKSKGGRPPRVKDTDTQALESDLSSVLGLDVSIDHRGSTGTLTITYATLEQLDDLCNRLTRGI
# Variants of: B1
# Assay: one-hybrid fitness for binding parS DNA (scaled: cognate 1, non-cognate 0); higher = stronger binding
# Conditions: with parS DNA site
# Method in brief: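 Bacterial one-hybrid selection in E. coli USO rpoZ- hisB- pyrF- with a HIS3 reporter carrying the site 19 bp from the promoter, screening Caulobacter ParB libraries with four specificity codons randomised (NNS). Cells grew 48 hours at 37°C on M9-minus-histidine plus 0.1 mM IPTG and 5 mM 3-AT. Plasmids before and after selection were Illumina-sequenced, three replicate libraries pooled, and variants under 10 reads dropped. Fitness is the log change in variant-to-wild-type read ratio, rescaled to cognate 1, non-cognate 0.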
row,Variant,one-hybrid fitness for binding parS DNA
1,RLQA,0.616
2,NLQA,≤ 0.2
3,KMPV,≤ 0.2
4,KSYG,≤ 0.2
5,MYPR,≤ 0.2
6,AHSN,≤ 0.2
7,MNDG,≤ 0.2
8,QPYH,≤ 0.2
9,TMHS,≤ 0.2
10,PTQT,≤ 0.2
11,RAVS,0.986
12,RAKH,0.239
13,RAVH,0.202
14,RAKS,0.874
15,RAVD,≤ 0.2
16,RAKP,≤ 0.2
17,TSEV,≤ 0.2
18,RRHL,≤ 0.2
19,PNHC,≤ 0.2
20,NLGV,≤ 0.2
21,RAVG,0.923
22,RAVR,≤ 0.2
23,RAKG,0.937
24,RAKK,≤ 0.2
25,RAKQ,≤ 0.2

row,Variant,one-hybrid fitness for binding parS DNA
1,RAVF,≤ 0.2
2,QLEL,≤ 0.2
3,FTDC,≤ 0.2
4,NTWT,≤ 0.2
5,RQDP,≤ 0.2
6,RQNH,0.329
7,RQNS,0.921
8,RQDS,0.977
9,RQNP,≤ 0.2
10,RQDN,0.431
11,PMTF,≤ 0.2
12,IRPV,≤ 0.2
13,RSLM,0.32
14,WKDS,≤ 0.2
15,RPKC,≤ 0.2
16,RCKC,0.816
17,RDKC,0.282
18,RSKP,≤ 0.2
19,RSKN,0.443
20,RSKC,0.943
21,IDNS,≤ 0.2
22,QCDG,≤ 0.2
23,PPSE,≤ 0.2
24,KIGR,≤ 0.2
25,ANCC,≤ 0.2

row,Variant,one-hybrid fitness for binding parS DNA
1,HRKN,≤ 0.2
2,RNKN,0.354
3,RNVS,0.674
4,RNKS,0.936
5,RNKH,0.219
6,RNVY,≤ 0.2
7,RNYY,0.297
8,RNVP,≤ 0.2
9,RNKY,0.543
10,RNVD,≤ 0.2
11,QADL,≤ 0.2
12,QIAH,≤ 0.2
13,YERV,≤ 0.2
14,YMQL,≤ 0.2
15,NLRR,≤ 0.2
16,QKLQ,≤ 0.2
17,RIFY,0.462
18,RIAH,0.279
19,RIFK,0.283
20,RIAG,0.997
21,RIFG,0.978
22,RIAP,≤ 0.2
23,YDMG,≤ 0.2
24,WYYF,≤ 0.2
25,GTPA,≤ 0.2

row,Variant,one-hybrid fitness for binding parS DNA
1,PTAE,≤ 0.2
2,RYPG,0.545
3,RYIG,0.793
4,RYIN,0.269
5,RYIK,≤ 0.2
6,RYPH,≤ 0.2
7,RYPN,≤ 0.2
8,PRFW,≤ 0.2
9,CGQS,≤ 0.2
10,HFIF,≤ 0.2
11,GKTS,≤ 0.2
12,RLRP,≤ 0.2
13,RLHH,0.204
14,RLND,≤ 0.2
15,RLSD,≤ 0.2
16,RLHS,0.96
17,RLHP,≤ 0.2
18,RLSS,0.991
19,RLNH,0.252
20,RLRS,0.875
21,RLNS,0.932
22,RLSN,0.455
23,RLRH,0.223
